Records with an inconclusive call do not appear. Activity calls are given as the source filed them. Unless noted, calls follow the shape of the dose curve; as a rule, active = well fitted curve in the direction sought with a large enough effect in the repeat runs; inconclusive = weak or mixed curves; inactive = no such curve, though single readings can be large; an effect the other way counts as inactive or inconclusive.
How the values were obtained:
[1] = qHTS assay to identify aromatase inhibitors - cell viability counter screen (AID 743084);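 also: cells stimulated with testosterone during compound exposure; nearly all actives have a fitted effect of over 55% in size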
[2] = target: Aryl hydrocarbon receptor (Homo sapiens) (UniProt P35869); test: qHTS assay to identify small molecule that activate the aryl hydrocarbon receptor (AhR) signaling pathway (AID 743085);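 also: HG2L7.5c1 human HepG2 liver cells with stably integrated DRE-driven firefly reporter; series mostly up to about 70 µM; nearly all actives have a fitted effect of over 15% in size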
In short: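 Steps: seed HepG2-AhR-luc cells; allow 5 h at 37C; pin-transfer test compound or vehicle; incubate 24 h at 37C; add viability dye (30 min, 37C) and read fluorescence; add luciferase substrate (30 min, RT) and read luminescence.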

[3] = qHTS assay to identify small molecule that activate the aryl hydrocarbon receptor (AhR) signaling pathway - cell viability counter screen (AID 743086);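 also: HepG2 liver cells carrying the AhR DRE luciferase reporter; series mostly up to about 70 µM; nearly all actives have a fitted effect of over 45% in size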
In short: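 HepG2-AhR-luc (HG2L7.5c1) cells, 4000/well, were preincubated 5 h at 37C, exposed to compound in qHTS format for 24 hr at 37C, then given CellTiter-Fluor for 30 min; viability was read as fluorescence in the reporter wells.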

[4] = target: Peroxisome proliferator-activated receptor gamma (Homo sapiens) (UniProt P37231); test: qHTS assay to identify small molecule agonists of the peroxisome proliferator-activated receptor gamma (PPARg) signaling pathway (AID 743094; active = well fitted activation curve with a large enough effect in the signal ratio in the repeat runs, not every such curve was filed as active; the % refers to the signal ratio)
In short: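 Agonist activity was taken from a beta-lactamase reporter (FRET substrate, 1 h at room temperature) in HEK293H cells carrying a PPARg UAS-bla construct. Compounds in DMSO were incubated 17 h at 37C after a 5 h cell pre-incubation.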

[5] = qHTS assay to identify small molecule antagonists of the peroxisome proliferator-activated receptor gamma (PPARg) signaling pathway - cell viability counter screen (AID 743194); also: nearly all actives have a fitted effect of over 55% in size
In short: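 PPARg-UAS-bla HEK293H cells were plated, rested 5 h at 37 C, then treated with compounds plus rosiglitazone (50 nM final) for 17 h at 37 C; viability was then read by CellTiter-Glo luminescence after 30 min at room temperature.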

[6] = qHTS assay for small molecule agonists of the antioxidant response element (ARE) signaling pathway (AID 743202; active = well fitted activation curve with a large enough effect in the signal ratio in the repeat runs, not every such curve was filed as active; the % refers to the signal ratio)
In short: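 Steps: seed ARE-bla HepG2 cells (2,000/well); incubate 5 h at 37 C; add compounds by pin tool; incubate 16 h at 37 C; add FRET substrate; read fluorescence after 2 h at RT.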

[7] = qHTS assay for small molecule activators of the heat shock response signaling pathway - cell viability counter screen (AID 743209); also: nearly all actives have a fitted effect of over 50% in size
In short: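 Cytotoxicity counter screen run in the same wells as the heat-shock bla reporter assay: HeLa HSE-bla cells, 5 h compound exposure at 37 C, viability read by CellTiter-Glo luminescence.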

[8] = qHTS assay for small molecule activators of the heat shock response signaling pathway (AID 743210; active = well fitted activation curve with a large enough effect in the signal ratio in the repeat runs, with a control signal flat, not every such curve was filed as active; the % refers to the signal ratio;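 also: HeLa cells with beta-lactamase reporter driven by heat shock elements; series mostly up to about 63 µM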)
In short: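 Activation of heat shock element-controlled beta-lactamase expression is measured in HeLa cells by LiveBLAzer FRET fluorescence, with compound exposure lasting 5 h at 37 C and substrate loading 2.5 h at room temperature.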

[9] = qHTS assay to identify small molecule agonists of the peroxisome proliferator-activated receptor delta (PPARd) signaling pathway - cell viability counter screen (AID 743211); also: nearly all actives have a fitted effect of over 55% in size
In short: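 Viability of GeneBLAzer PPARd UAS-bla HEK293H cells was assessed after 17 h compound incubation at 37C, using CellTiter-Glo reagent added after the reporter read and luminescence recorded 30 min later.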

[10] = target: Peroxisome proliferator-activated receptor delta (Homo sapiens) (UniProt Q03181); test: qHTS assay to identify small molecule agonists of the peroxisome proliferator-activated receptor delta (PPARd) signaling pathway (AID 743212; calls by dose curve)
In short: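 Cells expressing a UAS-driven beta-lactamase reporter (PPARd-bla HEK293H) were given test compounds after a 5 h settle and kept at 37 C. Reporter activity was then measured as FRET fluorescence using LiveBLAzer B/G substrate.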

[11] = qHTS assay to identify small molecule antagonists of the peroxisome proliferator-activated receptor delta (PPARd) signaling pathway - cell viability counter screen (AID 743213); also: nearly all actives have a fitted effect of over 50% in size
In short: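 In this counter screen, HEK293H cells carrying a UAS-beta-lactamase reporter are co-treated with test compounds and 300 nM L165041 (final) for 17 h at 37 C; cell viability is quantified by CellTiter-Glo luminescence.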

[12] = target: Peroxisome proliferator-activated receptor delta (Homo sapiens) (UniProt Q03181); test: qHTS assay to identify small molecule antagonists of the peroxisome proliferator-activated receptor delta (PPARd) signaling pathway (AID 743215; active = well fitted inhibition curve with a large enough effect in the signal ratio in the repeat runs, not every such curve was filed as active; the % refers to the signal ratio;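 also: cells stimulated with agonist L165041 at 300 nM final during compound exposure; series mostly up to about 62 µM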)
In short: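 Agonist L165041 (300 nM final) added with compound to PPARd-bla HEK293H UAS-bla reporter cells; 17 h incubation at 37 C. Read-out: LiveBLAzer FRET substrate, 2 h at room temperature, fluorescence intensity.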

[13] = target: Bile acid receptor (Homo sapiens) (UniProt Q96RI1); test: qHTS assay to identify small molecule antagonists of the farnesoid-X-receptor (FXR) signaling pathway (AID 743217; active = well fitted inhibition curve with a large enough effect in the signal ratio in the repeat runs, not every such curve was filed as active; the % refers to the signal ratio)
In short: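 Antagonist mode: chenodeoxycholic acid at 50 uM final stimulates a UAS-driven beta-lactamase reporter in HEK 293T FXR-bla cells during 16 h, 37C compound exposure. Read-out is FRET substrate fluorescence after 2 h at room temperature.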

[14] = qHTS assay to identify small molecule agonists of the farnesoid-X-receptor (FXR) signaling pathway - cell viability counter screen (AID 743218); also: nearly all actives have a fitted effect of over 45% in size
In short: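 Viability counter screen in the same wells: CellTiter-Glo luminescence, 30 min room-temperature incubation, measured after the beta-lactamase read. Cells were GeneBLAzer FXR-UAS-bla HEK 293T, compound-treated 16 h at 37C.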

[15] = target: Bile acid receptor (Homo sapiens) (UniProt Q96RI1); test: qHTS assay to identify small molecule agonists of the farnesoid-X-receptor (FXR) signaling pathway (AID 743220; active = well fitted activation curve with a large enough effect in the signal ratio in the repeat runs, not every such curve was filed as active; the % refers to the signal ratio)
In short: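 FXR-UAS-bla HEK 293T cells carrying a UAS-driven beta-lactamase reporter were plated for 5 h at 37C/5% CO2, then exposed to DMSO-dissolved Tox21 10K compounds for 16 h at 37C. A LiveBLAzer B/G FRET substrate was loaded for 2 h at room temperature before fluorescence reading.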

[16] = qHTS assay to identify small molecule antagonists of the farnesoid-X-receptor (FXR) signaling pathway - cell viability counter screen (AID 743221; active = well fitted cell-killing curve with a large enough effect in the repeat runs, not every such curve was filed as active; also: nearly all actives have a fitted effect of over 50% in size)
In short: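 Quantitative HTS of the Tox21 10K library run in parallel with the beta-lactamase reporter read. HEK 293T cells carrying a UAS-driven bla reporter got compound and 50 uM CDCA (final) for 16 h; ATP-based luminescence followed.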

[17] = target: Vitamin D3 receptor (Homo sapiens) (UniProt P11473); test: qHTS assay to identify small molecule agonists of the vitamin D receptor (VDR) signaling pathway (AID 743222; calls by dose curve)
In short: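 Agonist mode, beta-lactamase reporter: fluorescence from LiveBLAzer B/G FRET substrate (2 h, room temperature) read after 16 h compound treatment at 37 C of VDR-bla cells, which were pre-incubated 4 h after seeding.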

[18] = qHTS assay for small molecule agonists of the antioxidant response element (ARE) signaling pathway - cell viability counter screen (AID 743203; calls by dose curve; also: nearly all actives have a fitted effect of over 55% in size)
In short: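 Viability counter screen: CellTiter-Glo luminescence, read after 30 min at room temperature, in ARE-bla HepG2 wells. Compound exposure lasted 16 h at 37C/5% CO2, following a 5 h pre-incubation of the cells after plating.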

[19] = target: Vitamin D3 receptor (Homo sapiens) (UniProt P11473); test: qHTS assay to identify small molecule antagonists of the vitamin D receptor (VDR) signaling pathway (AID 743223; active = well fitted inhibition curve with a large enough effect in the signal ratio in the repeat runs, not every such curve was filed as active; the % refers to the signal ratio)
In short: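 Fluorescence from LiveBLAzer B/G FRET substrate, read after 2 h at room temperature, reflects beta-lactamase reporter activity in VDR-bla cells treated 16 h at 37C with compounds and agonist 1alpha,25-dihydroxyvitamin D3 (3 nM final).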

Measured: Potency

Vitamin D3 receptor (Homo sapiens), sequence (P11473 whole entry, looked up): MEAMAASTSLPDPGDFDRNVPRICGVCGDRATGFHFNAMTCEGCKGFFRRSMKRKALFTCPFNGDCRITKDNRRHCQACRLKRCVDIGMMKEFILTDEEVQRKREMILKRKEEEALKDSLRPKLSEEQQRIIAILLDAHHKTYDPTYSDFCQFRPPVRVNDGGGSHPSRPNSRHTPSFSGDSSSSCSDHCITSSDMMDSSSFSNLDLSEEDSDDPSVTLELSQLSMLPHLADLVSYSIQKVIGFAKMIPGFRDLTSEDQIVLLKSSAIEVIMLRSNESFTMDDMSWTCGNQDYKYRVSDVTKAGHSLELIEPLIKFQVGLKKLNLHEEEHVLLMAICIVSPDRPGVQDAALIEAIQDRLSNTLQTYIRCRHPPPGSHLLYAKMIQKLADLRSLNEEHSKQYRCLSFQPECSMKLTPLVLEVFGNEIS
Aryl hydrocarbon receptor (Homo sapiens), sequence (P35869 whole entry, looked up): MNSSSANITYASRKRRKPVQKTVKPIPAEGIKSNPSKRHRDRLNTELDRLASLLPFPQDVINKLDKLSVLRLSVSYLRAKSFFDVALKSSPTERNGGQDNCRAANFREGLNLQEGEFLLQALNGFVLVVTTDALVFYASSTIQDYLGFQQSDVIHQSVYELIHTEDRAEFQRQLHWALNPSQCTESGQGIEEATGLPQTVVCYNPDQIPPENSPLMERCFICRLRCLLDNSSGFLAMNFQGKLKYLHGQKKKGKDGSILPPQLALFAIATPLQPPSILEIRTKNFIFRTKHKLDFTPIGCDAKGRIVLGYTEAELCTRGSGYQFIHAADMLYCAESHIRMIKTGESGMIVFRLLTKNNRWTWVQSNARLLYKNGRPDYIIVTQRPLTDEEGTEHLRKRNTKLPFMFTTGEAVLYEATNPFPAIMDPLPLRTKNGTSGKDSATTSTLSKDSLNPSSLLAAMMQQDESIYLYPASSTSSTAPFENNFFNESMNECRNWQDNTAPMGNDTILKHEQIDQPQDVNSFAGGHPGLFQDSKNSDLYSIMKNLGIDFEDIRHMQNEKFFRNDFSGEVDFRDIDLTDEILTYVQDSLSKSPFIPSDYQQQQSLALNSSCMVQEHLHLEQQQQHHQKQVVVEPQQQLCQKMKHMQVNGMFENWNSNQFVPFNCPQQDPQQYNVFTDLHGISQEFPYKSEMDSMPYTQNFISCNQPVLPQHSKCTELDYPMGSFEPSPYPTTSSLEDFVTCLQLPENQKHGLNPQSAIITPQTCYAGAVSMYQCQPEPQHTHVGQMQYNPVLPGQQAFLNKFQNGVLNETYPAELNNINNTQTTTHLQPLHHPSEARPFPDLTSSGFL
Peroxisome proliferator-activated receptor delta (Homo sapiens), sequence (Q03181 whole entry, looked up): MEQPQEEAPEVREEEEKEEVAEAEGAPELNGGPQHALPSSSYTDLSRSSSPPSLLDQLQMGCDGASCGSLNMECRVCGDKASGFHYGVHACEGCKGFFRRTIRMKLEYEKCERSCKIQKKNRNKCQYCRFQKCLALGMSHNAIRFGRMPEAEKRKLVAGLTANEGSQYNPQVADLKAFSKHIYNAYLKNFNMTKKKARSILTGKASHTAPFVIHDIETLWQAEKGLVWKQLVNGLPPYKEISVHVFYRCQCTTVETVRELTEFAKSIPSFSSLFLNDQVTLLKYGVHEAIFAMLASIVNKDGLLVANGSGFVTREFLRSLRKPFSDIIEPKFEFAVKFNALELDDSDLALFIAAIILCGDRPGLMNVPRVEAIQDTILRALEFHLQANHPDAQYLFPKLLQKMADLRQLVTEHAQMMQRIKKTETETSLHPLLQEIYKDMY
Peroxisome proliferator-activated receptor gamma (Homo sapiens), sequence (P37231 whole entry, looked up): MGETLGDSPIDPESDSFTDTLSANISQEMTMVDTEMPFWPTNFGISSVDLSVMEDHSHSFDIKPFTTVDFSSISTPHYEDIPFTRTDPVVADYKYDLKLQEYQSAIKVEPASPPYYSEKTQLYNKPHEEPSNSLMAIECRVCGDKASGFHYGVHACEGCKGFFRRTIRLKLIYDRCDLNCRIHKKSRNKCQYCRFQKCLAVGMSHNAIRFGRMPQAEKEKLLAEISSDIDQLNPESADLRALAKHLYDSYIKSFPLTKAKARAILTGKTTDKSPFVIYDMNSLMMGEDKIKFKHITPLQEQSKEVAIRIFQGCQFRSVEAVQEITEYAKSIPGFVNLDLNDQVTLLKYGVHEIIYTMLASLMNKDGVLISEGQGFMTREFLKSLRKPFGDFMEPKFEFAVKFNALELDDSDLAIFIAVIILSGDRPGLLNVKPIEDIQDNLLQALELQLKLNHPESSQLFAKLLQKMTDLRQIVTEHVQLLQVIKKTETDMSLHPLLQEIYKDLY
Bile acid receptor (Homo sapiens), sequence (Q96RI1 whole entry, looked up): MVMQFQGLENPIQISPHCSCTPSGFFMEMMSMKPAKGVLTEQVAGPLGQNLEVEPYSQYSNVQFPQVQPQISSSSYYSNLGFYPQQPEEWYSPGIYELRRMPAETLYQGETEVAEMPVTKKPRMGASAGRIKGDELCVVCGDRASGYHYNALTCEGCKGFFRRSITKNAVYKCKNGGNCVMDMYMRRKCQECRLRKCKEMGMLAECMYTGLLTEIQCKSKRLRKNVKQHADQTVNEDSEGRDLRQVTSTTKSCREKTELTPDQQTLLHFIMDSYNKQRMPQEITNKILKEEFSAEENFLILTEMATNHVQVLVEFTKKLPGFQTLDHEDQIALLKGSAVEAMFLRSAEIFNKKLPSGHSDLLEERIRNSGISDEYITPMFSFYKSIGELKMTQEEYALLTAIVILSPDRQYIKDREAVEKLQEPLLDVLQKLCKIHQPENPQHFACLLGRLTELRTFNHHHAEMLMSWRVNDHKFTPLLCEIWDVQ

Nc1ccc(S(=O)(=O)Nc2ccccn2)cc1
not listed: [18] | [19]
inactive: all other assays above

O=C1CC[C@H](C(=O)N2CCCCC2)N1
not listed: [12] | [13] | [15] | [17] | [19]
inactive: all other assays above

COc1cc2c3cc1Oc1cc(ccc1O)C[C@@H]1c4c(cc(OC)c(O)c4Oc4ccc(cc4)C[C@@H]3N(C)CC2)CC[N+]1(C)C
not listed: [13] | [14] | [18]
inactive: all other assays above

O=S(=O)(O)SSS(=O)(=O)O
not listed: [6] | [8] | [12] | [13] | [15] | [17] | [19]
inactive: all other assays above

CC1(N)CCC(C(C)(C)N)CC1 (configuration not stated)
not listed: [13] | [15] | [18]
inactive: all other assays above

CN=C(NC#N)NCCSCc1csc(N=C(N)N)n1
not listed: [13] | [15] | [19]
inactive: all other assays above

C=C(C)C(=O)OC
not listed: [17] | [18] | [19]
inactive: all other assays above

From PubChem BioAssay (Tox21)
